# From PubChem BioAssay
# RE007 growth inh: less growth of the S. pombe RE007 Vpr strain; S. pombe RE007 Vpr strain, BacTiter-Glo ATP luminescence, 24 h; Potency, µM (doses to about 92.2 µM), for the others: at the highest dose activity change, negative = less growth, actives largely listed as inhibitors; 0.21% of 360,000 active; AID 651644; active means well fitted falling curve with a large enough effect; further: potency means the concentration at half of the fitted maximal effect; on the % scale 0 is the no-effect control and ±100 the full control effect; nearly all actives have a fitted effect of over 50% in size
#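 Fission yeast RE007 carrying one integrated HIV-1 vpr copy, seeded at OD 0.01 in PMG+AL medium with 23 nL pinned compound. Grown 24 h at 30 degrees; viability read by BacTiter-Glo luminescence after 5 min.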
# Shiga inhibitor: Shiga toxin inhibition. Vero cells, Shiga toxin protein synthesis inhibition reporter. inhibition, % at 38.7 µM. 9.2% of 290,000 active; in the data active means inhibition mostly above about 28%, no sharp cut-off; inactive means mostly below about 43%; further: 0% is about no effect
# Giardia FBPA inh: Giardia lamblia aldolase inhibition | purified Giardia FBPA | Potency, µM (titrated, usually from 59.6 µM), without a hit: at the highest dose activity, negative = inhibition, actives largely listed as inhibitors | 0.71% of 290,000 active | AID 2451; further: potency means the concentration at half of the fitted maximal effect; on the % scale 0 is the no-effect control and ±100 the full control effect; nearly all actives have a fitted effect of over 55% in size
# Target sequence (A8B2U2 whole entry, looked up): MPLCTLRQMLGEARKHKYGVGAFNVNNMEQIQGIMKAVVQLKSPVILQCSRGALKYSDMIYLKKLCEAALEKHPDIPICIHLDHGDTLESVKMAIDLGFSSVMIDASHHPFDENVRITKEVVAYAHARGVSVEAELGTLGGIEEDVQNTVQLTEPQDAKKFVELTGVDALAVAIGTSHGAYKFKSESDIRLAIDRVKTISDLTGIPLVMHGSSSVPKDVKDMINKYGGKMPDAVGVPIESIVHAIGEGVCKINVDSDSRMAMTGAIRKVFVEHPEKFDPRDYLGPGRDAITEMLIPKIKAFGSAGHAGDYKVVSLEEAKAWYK
#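 40 nM FBPA preincubated 10 min at RT with compound (up to 57.5 uM final), then substrate plus GAPDH/TPI/NAD/arsenate coupling and diaphorase/resazurin added. Fluorescence read after 20 min at RT, 525/598 nm.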
# Tb PYK inh: inhibitors of Trypanosoma brucei pyruvate kinase; Q57TT1; TbPYK enzyme, Kinase-Glo Plus ATP luminescence, 45 min; Potency, µM (highest dose often 76.8 µM), for the others: at the top dose activity, negative = inhibition, most hits filed as inhibitors; 0.12% of 410,000 active; further: potency means the concentration at half of the fitted maximal effect; on the % scale 0 is the no-effect control and ±100 the full control effect; nearly all actives have a fitted effect of over 50% in size
#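 Glycolytic pyruvate kinase of T. brucei was incubated with substrate, test compound and 130 uM ADP for 45 minutes at room temperature. Luminescent Kinase-Glo Plus signal was measured after 10 minutes.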
# Cycloheximide cs: counter-screen hit for Shiga toxin inhibitors, cycloheximide; cell reporter, cycloheximide protein synthesis inhibition counterscreen; max response, %; 12% of 300,000 active; AID 2314; in the data active means max response mostly above about 13%, no sharp cut-off; inactive means mostly below about 14%; further: read at 38.3 µM for the half of the compounds with a filed dose; 0% is about no effect
# LmPK inhibitor: inhibitors of Leishmania mexicana pyruvate kinase; purified LmPK, Kinase-Glo ATP luminescence, 1 h; Potency, µM (doses to about 57.5 µM), for inactives: top-dose activity change, negative = inhibition, usual class: inhibitors; Q27686; AID 1721; 0.37% of 290,000 active; further: potency means the concentration at half of the fitted maximal effect; on the % scale 0 is the no-effect control and ±100 the full control effect
#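 ATP generated from ADP (0.1 mM) and PEP (0.5 mM) by 0.1 nM LmPK over 1 h at room temperature (pH 7.2 imidazole buffer) was detected by coupled luciferase luminescence. Values were normalized to uninhibited and no-enzyme wells.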
# An asterisk follows results filed as active; ? = inconclusive; . = no result shown; + = active, no number; [ ] = remark or other dose. Shown is part of a subset that was picked to be rich in hits. Unless noted, the call rests on the fitted dose curve; in most records, active means well fitted curve in the direction sought with a large enough effect; inconclusive means small, poorly fitted or top-dose-only effect, or another doubt; inactive means no such curve, though single readings can be large; an effect the other way counts as inactive or inconclusive.
SMILES,RE007 growth inh,Shiga inhibitor,Giardia FBPA inh,Tb PYK inh,Cycloheximide cs,LmPK inhibitor
COc1ccc(S(=O)(=O)NCc2cc(-c3ccccc3Cl)no2)cc1,23%,-12,10%,6%,-5,5%
Cc1ccc(S(=O)(=O)Nc2ccc3nc(-c4cccn4C)[nH]c3c2)cc1,-7%,37*,-2%,0%,24*,2%
Cc1ccc(C)c(NC(=S)c2ccc3ccccc3n2)c1,5%,75*,10%,18%,44*,-3%
O=[N+]([O-])c1ccccc1CN1CC=C(c2ccc(F)cc2)CC1,-14%,23*,?,-4%,17*,-2%
O=C(Nc1cccc(-c2nc3ccccc3s2)c1)c1cc(-n2cnnc2)ccc1Cl,3%,58,-1%,7%,30*,0%
Cc1ccc(CNC(=O)Cn2ncn3cccc3c2=O)cc1,13%,23*,-1%,3%,21*,-15%
COc1ncc2nc(-c3cccs3)c(=O)n(CCc3ccccc3)c2n1,.,.,0%,.,.,.
COc1cccc(Oc2nc(-c3ccncc3)nc3ccccc23)c1,-28%,-3,0%,3%,-3,4%
O=C(N/N=C/c1cc2c(cc1Cl)OCO2)c1ccccn1,-2%,.,.,-11%,.,.
CCc1ccc(C(=O)Nc2nnn(CC)n2)cc1,19%,13,-6%,0%,11*,-26%
Cc1ccc(C(=O)N=c2sccn2C)cc1S(=O)(=O)N1CCOCC1,-5%,.,.,-6%,.,.
Cc1cc2nn(-c3ccc(F)cc3)nc2cc1NC(=O)c1cccc2ccccc12,.,.,.,-2%,.,.
N#Cc1c(-c2ccc(Cl)cc2)ccn2nc(C3CCCCC3)nc12,16%,39,0%,-10%,42*,2%
Cc1ccc(Cn2nc(C(=O)Nc3ccc(Br)cc3)cc2C)cc1,-5%,154*,-4%,-9%,54*,0%
COc1ccccc1NC(=O)c1sc2nc3c(c(C(F)(F)F)c2c1N)CN(C(C)=O)CC3,.,.,.,0%,.,.
CN(C)c1ccc(NC(=S)c2ccc3ccccc3n2)cc1,-12%,113*,-8%,0%,32*,6%
Cc1ccc(O)c(-c2cc(C(F)(F)C(F)F)[nH]n2)c1,2%,47,-1%,0%,19*,1%
COc1cc(NC(=O)COCc2cc(-c3ccc(F)cc3)on2)cc(OC)c1OC,.,.,.,-2%,.,.
Cc1c(Cl)cccc1NC(=S)Nc1ccccn1,-18%,7,-1%,1%,-3,-8%
Cc1cccc(N2C(=O)C=CC2=O)c1,8.9µM*,.,.,?,.,.
OC[C@H]1O[C@H](OC[C@H]2OC(O)[C@H](O)[C@@H](O)[C@@H]2O)[C@H](O)[C@@H](O)[C@@H]1O (some centres not stated),5%[18.4 µM],.,.,-7%,.,.
O=C(NCCc1ccc(Cl)cc1)c1cc(-c2ccc(Cl)cc2)n[nH]1,.,.,.,-12%,.,.
COc1c(/C=N/NS(=O)(=O)c2ccc(C)cc2)c(CCN(C)C(C)=O)cc2c1OCO2,11%,13,-2%,-2%,-1,2%
O=C(COC(=O)c1cccs1)NC1CCCCC1,-5%,94*,-1%,6%,43*,-2%
Cc1ccc(Nc2nnc(SCC(=O)NCC3CCCO3)s2)cc1 (configuration not stated),-11%,.,.,3%,.,.
SMILES,RE007 growth inh,Shiga inhibitor,Giardia FBPA inh,Tb PYK inh,Cycloheximide cs,LmPK inhibitor
COc1ccc(/C(N)=N/OC(=O)Cc2cccs2)cc1OC,-6%,33*,0%,1%,27*,3%
C/C(=N\Nc1ccccc1)c1c(O)[nH]c(=O)[nH]c1=O,184%,10,4%,-5%,8,1%
CC(=O)Nc1ccc2nc(NC(=O)c3cccnc3)sc2c1,-5%,46*,4%,6%,27*,-9%
COc1cccc(NC(=O)C/C(C)=N/NC(=O)c2ccccc2Cl)c1,-14%,55*,-3%,0%,25*,0%
O=C(O)c1ncc(-c2ccccc2)cn1,4%,35,-16%,0%,-5,1%
Cc1ccc(C(=O)NCCCN2CCOCC2)cc1,0%,.,.,-1%,.,.
Cc1cc(C(=O)N2CCCC(N3CCN(c4cccc(Cl)c4)CC3)C2)nn1C (configuration not stated),-2%,66,.,-6%,19*,6%
COc1ccc2cc(C(=O)C3CCCN(C(=O)c4ccnn4C)C3)ccc2c1 (configuration not stated),56%,39*,5%,2%,18,-2%
Cc1ccccc1C(=O)NC(=S)Nc1ccc(N2CCOCC2)cc1,-2%,6,-6%,0%,11*,10%
Nc1ccc(N2CCN(C(=O)c3ccco3)CC2)cc1,-15%,12,-22%,-17%,2,0%
O=C1NC(=O)c2cc(NC(=O)C3COc4ccccc4O3)ccc21 (configuration not stated),-1%,22,-1%,1%,19,0%
O=C1CN(c2ccccc2)C(=S)N1C(=O)c1ccccc1,-9%,47*,-9%,0%,46*,-4%
CC1(C)CNC(=O)c2sc(N3CCCCC3)nc2C1,2%,56,-1%,-1%,23*,-2%
CC/C(=N\NC(=S)Nc1ccccc1)c1c(O)[nH]c(=O)[nH]c1=O,9%,32*,?,3%,29*,11%
CCOc1ccccc1Nc1nnc(-c2cc3cc(Cl)ccc3oc2=O)s1,.,.,.,1%,.,.
COc1ccccc1C(=O)NCC(=O)NNc1ncnc(N)c1[N+](=O)[O-],.,34,?,.,23,-2%
O=C1C=CC(=Nc2ccc(F)cc2)O1,5µM*,.,.,?,.,.
COc1ccc(CCNC(=O)c2cnc3sc(N4CCOCC4)nn3c2=O)cc1,.,.,.,0%,.,.
COc1ccc(CNC(=O)CCc2c(C)nn(-c3ccc(N4CCCCC4)nn3)c2C)c(OC)c1,.,.,.,-4%,.,.
Cc1ccc(C2=N/C(=C/N3CCOCC3)C(=O)O2)cc1,-5%,68*,-1%,-1%,50*,-8%
Cc1ccc(-n2nc(C)c3c2OC(N)=C(C#N)C3c2ccoc2)cc1 (configuration not stated),-9%,52,-11%,-3%,25*,15%
O=C(c1ccco1)N1CCN(c2ccc(F)cc2)CC1,-7%,100*,2%,-7%,26,-6%
